Experimental data taken from PubChem BioAssay (NCATS).
Several values for one entry are separate records, joined by “and”; a condition that tells them apart may be missing. Equal entries are not always repeated. Records with an inconclusive call do not appear. Activity calls are given as the source filed them. The call rests on the fitted dose curve.

Test: Primary qHTS to identify inhibitors of SARS-CoV-2 cell entry (AID 1645846); further: nearly all actives have a fitted effect of over 45% in size
Settings: SARS-CoV-2 pseudovirus cell entry assay, luminescence; activity change, negative = inhibition: at 57.1 µM (top of the series) unless noted; series mostly up to 57.1 µM
Source text: Assay Provider: Wei Zheng, Ph.D.
National Center for Advancing Translational Sciences, National Institute of Health, Rockville, MD.
SARS-CoV-2 spike protein, within the viral envelope, mediates viral attachment and infection of host cells. The SARS-CoV-2 spike protein specifically binds to the host receptor ACE2 (Angiotensin-converting enzyme 2). This interaction promotes endocytosis of the viral particle, additional events lead to viral-host cell membrane fusion and release of the viral contents, allowing viral replication.
While SARS-CoV-2 requires BSL-3 facilities for live virus work, pseudotyped partices (PP) that incorporate SARS-CoV-2 spike proteins without replication elements could facilitate studies on viral entry mechanisms in a BSL-2 setting. This PP cell entry assay could also enable screening of small molecule compound libraries in BSL-2 setting to identify inhibitors of SARS-CoV-2 cell entry.
PROTOCOL TABLE (format as described by Inglese J, Shamu CE and Guy RK. 2007)
SEQUENCE No. (e.g., 1, 2, 3, etc.); […] (e.g., Cells, Incubation, Reagent, etc.); VALUE and DESCRIPTION.
1. Cells. Seed 1500 HEK293-ACE2 cells (Expi293F with stable expression of human ACE2) in 2 uL/well media (DMEM, 10% FBS, 1x L-glutamine, 1x Pen/Strep, 1 ug/ml puromycin) in white 1536-well assay plates (Greiner #782073).
2. Incubation. Incubate at 37C with 5% CO2 overnight (~16 h).
3. Compounds. Dispense 23 nL/well compounds in DMSO via pin transfer.
4. Incubation. Incubate for 1 hr at 37C 5% CO2.
5. Reagent. Dispense 2 uL/well of SARS-CoV-2-S pseudotyped particles. [a] PPs are produced with murine leukemia virus pseudotyping. [b] SARS-CoV-2-S is Wuhan-Hu-1 sequence (BEI #NR-52420) with C-terminal 19 amino acid truncation.
6. Centrifuge. […]
7. Incubation. Incubate at for 48 hr at 37C 5% CO2
8. Centrifuge. Remove supernatant with gentle centrifugation using a Blue Washer (BlueCat Bio).
9. Reagent. Dispense 4 uL/well of Bright-Glo Luciferase detection reagent (Promega #E2620).
10. Incubation. Incubate for 5 min at room temperature.
11. Detection. Read luminescence signal (Viewlux plate reader, PerkinElmer). Data was normalized with wells containing SARS-CoV-2-S PP as 100%, and wells containing bald PP (no fusion protein) as 0%.
Potency means the concentration at half of the fitted maximal effect.

Structure (SMILES) | Potency | activity change, negative = inhibition
N#C/C(=C1\SCC(c2ccccc2Cl)S1)n1ccnc1 (stereo not given) | inactive | –
O=[N+]([O-])/N=C1\NCCN1Cc1ccc(Cl)nc1 | – | -0.0091%
CC(C)c1ccc(Cn2ccc3c4c(N)nc(NC5CC5)nc4ccc32)cc1 | – | -96.8%
Nc1nc(Nc2ccc(S(N)(=O)=O)cc2)nn1C(=O)c1c(F)cccc1F | 1 µM (active) | –
CCOc1cc2ncc(C#N)c(Nc3ccc(OCc4ccccn4)c(Cl)c3)c2cc1NC(=O)/C=C/CN(C)C | 8.91 µM (active) and 2.51 µM (active) | –
C=CCNC(N)=S | inactive | –
CC(=O)[O][Hg][c]1ccccc1 | 1.58 µM (active) | –
O=C1C=CC[C@@H]2[C@H]3CCCN4CCC[C@@H](CN12)[C@@H]34 | inactive | –
CS(=O)(=O)c1ccc(C(=O)Nc2ccc(Cl)c(-c3ccccn3)c2)c(Cl)c1 | – | -12.8% and -5.84%
CCCCC(CC)COC(=O)c1ccc(N(C)C)cc1 (stereo not given) | – | 4.94%
CC(C)c1ccc2c(c1)c(SC(C)(C)C)c(CC(C)(C)C(=O)O)n2Cc1ccc(Cl)cc1 | inactive | –
CC(=O)NC(C)c1ccc(Oc2ccc(OC(C)C)cc2)cc1 (stereo not given) | – | -26.1% [at 114 µM]
CCN(c1ccccc1)c1cc(NC)[n+](C)c(C)n1 | – | 3.72%
N#Cc1c(O)c2c(-c3ccc(-c4ccccc4O)cc3)csc2[nH]c1=O | – | 3.57%
NCCS | inactive | –
CC(=O)Oc1cccc(C)c1 | – | 0.724%
CCCCCCCC(=O)OCC(O)CO (stereo not given) | – | -24.7%
CC[C@@H](C(N)=O)N1CCCC1=O | – | -1.29%
CCCN1CCO[C@@H]2c3cc(O)ccc3OC[C@H]21 | inactive | –

Structure (SMILES) | Potency | activity change, negative = inhibition
S=C(NCc1ccc2c(c1)OCO2)N1CCN(c2ncnc3c2oc2ccccc23)CC1 | 6.31 µM (active) | –
O=C1NS(=O)(=O)c2ccccc21 | – | -23.6%
CNC(=O)c1ccc(N2C(=S)N(c3ccc(C#N)c(C(F)(F)F)c3)C(=O)C2(C)C)cc1F | 22.4 µM (active) | –
CC(=O)Nc1ccc(OC[C@](C)(O)C(=O)Nc2ccc([N+](=O)[O-])c(C(F)(F)F)c2)cc1 | – | 0.0964%
CC1(C)Cc2c(-c3ccccc3)c(-c3ccc(Cl)cc3)c(CC(=O)O)n2C1 | – | -28.3%
COc1cc2c(Oc3ccc(NC(=O)C4(C(=O)Nc5ccc(F)cc5)CC4)cc3F)ccnc2cc1OCCCN1CCOCC1 | 8.91 µM (active) | –
O=C(O)c1ccc(O)c2ncc(N3CCOCC3)cc12 | 28.2 µM (active) | –
C[C@H](NC(=O)Cc1cc(F)cc(F)c1)C(=O)N[C@@H]1C(=O)N(C)c2ccccc2-c2ccccc21 | – | 3.07%
Cc1n[nH]c(C)c1Cc1sc2c(c1C(=O)N1C[C@H](O)CO1)c(=O)n(C)c(=O)n2CC(C)C | – | -55.4%
Nc1ccccc1NC(=O)c1ccc(CNc2nccc(-c3cccnc3)n2)cc1 | inactive | –
O=C(O)CNC(=O)CNC(=O)CNC(=O)CSC(=O)c1ccccc1 | – | 1.66%
C[C@@H](N)C(=O)O | – | -18.7%
N[C@H]1C(O)O[C@H](CO)[C@@H](O)[C@@H]1O (stereo not given in full) | – | -23.2%
Cc1cc(Nc2nc(N[C@@H](C)c3ncc(F)cn3)ncc2Cl)n[nH]1 | – | -52.3%
Cc1nc(N)sc1-c1ccnc(Nc2ccc(N3CCOCC3)cc2)n1 | 3.16 µM (active) | –
CC(=O)Nc1ccc(O)cc1 | – | -27.9%
CSCC[C@@H](NC(=O)[C@@H](Cc1ccccc1)NC(=O)CNC(=O)CNC(=O)[C@@H](N)Cc1ccc(O)cc1)C(=O)O | – | -0.623%
Cc1ccc(C(N)=O)cc1Nc1nccc(-c2cn(C(C)C)c3cnccc23)n1 | 8.91 µM (active) | –
O=C1CCCC2=C1C(c1[nH]ncc1Cl)N=C(Nc1nc3ccccc3o1)N2 (stereo not given) | – | -4.23%

Same assay, conditions: SARS-CoV-2 pseudovirus cell entry assay, luminescence; at 57.1 µM (top of the series)

Structure (SMILES) | activity change, negative = inhibition [%]
NC1=NC(=O)N2CC12 (stereo not given) | -95.3

Same assay, conditions: SARS-CoV-2 pseudovirus cell entry assay, luminescence; at 114 µM (top of the series)

Structure (SMILES) | activity change, negative = inhibition [%]
NC1=NC(=O)N2CC12 (stereo not given) | -13.1
